Measured values as given in PubChem BioAssay.
Activity calls are given as the source filed them.

Key:
[1] = system: Plasmodium falciparum Sir2 (PF13_0152, Sir2A); test: Plasmodium falciparum Sir2A binding compounds – biochemical, small-molecule microarray, 635 nm fluorescence, primary screen (AID 1098); details: fluorescence 635 nm, higher = more signal;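 further: score merges spot fluorescence intensity with its signal-to-noise ratio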
[2] = probe aDKK1 binding to arrayed compounds – biochemical, biotinylated probe, 635/667 nm fluorescence, primary screen (AID 1099); details: small-molecule microarray, higher = more signal;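 further: score merges 667nm spot fluorescence with signal to noise across triplicate slides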
[3] = probe aCHRDL2 binding to arrayed compounds – biochemical, biotinylated probe, 635/667 nm fluorescence, primary screen (AID 1100); details: small-molecule microarray, higher = more signal
[4] = change in splice reporter luminescence, either direction, cell-based, HEK293, spliceosome inhibition project, primary screen (AID 1101); details: HEK293 splicing luciferase reporter, 24 h, higher = more signal, called active from +8 up or from −8 down;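 further: HEK293 cells carrying a splicing-competent luciferase reporter gene; test concentration not given here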
[5] = molecular target: Fibroblast growth factor 10 (Homo sapiens) (UniProt O15520); test: compounds binding fibroblast growth factor 10 – biochemical, small-molecule microarray, 635 nm fluorescence, primary screen (AID 1102); details: FGF10 binding, fluorescence 635 nm, higher = more signal
[6] = system: glycogen synthase kinase-3 (GSK3A per assay name; protocol says GSK3B); test: compounds binding glycogen synthase kinase-3 – biochemical, small-molecule microarray, 635 nm fluorescence, GSK3A, primary screen (AID 1103); details: fluorescence 635 nm, higher = more signal; further: the record names both GSK3A and GSK3B
[7] = molecular target: Epidermal growth factor receptor (Homo sapiens) (UniProt P00533); test: compounds binding epidermal growth factor receptor – biochemical, small-molecule microarray, 635 nm fluorescence, primary screen (AID 1104); details: EGFR binding, higher = more signal;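 further: score merges 667 nm emission intensity with spot signal to noise over triplicate slides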
[8] = molecular target: Follistatin-related protein 3 (Homo sapiens) (UniProt O95633); test: compounds binding follistatin-related protein 3 – biochemical, small-molecule microarray, 635 nm fluorescence, primary screen (AID 1105); details: FSTL3 binding, higher = more signal;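 further: score merges emission near 667 nm and signal to noise per printed spot across three slides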
[9] = molecular target: Dickkopf-related protein 1 (Homo sapiens) (UniProt O94907); test: small molecules binding DKK1 protein – biochemical, small-molecule microarray, 635 nm fluorescence scan, primary screen (AID 1106); details: higher = more signal;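 further: score merges emission near 667 nm with signal to noise over three replicate slides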
[10] = system: Inhibin beta A chain (activin A); test: small molecules binding activin A – biochemical, small-molecule microarray, 635 nm fluorescence scan, primary screen (AID 1107); details: INHBA, higher = more signal;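 further: mouse activin A protein probed at 4.33 µg/mL on printed slides; score merges bound-protein fluorescence near 667 nm with spot signal-to-noise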
[11] = system: Human papillomavirus type 1a protein E7 (residues 44-93); test: small molecules binding HPV E7 44-93 – biochemical, small-molecule microarray, residues 44-93, 635 nm fluorescence, primary screen (AID 1108); details: fluorescence 635 nm, higher = more signal;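 further: E7 fragment applied at 1 µg/mL in TBST for 1 h at 4 C; score combines spot fluorescence with its signal to noise ratio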
[12] = hepatitis C replication reporter changes, two-sided – Huh7 cells, luciferase reporter, HCV replication inhibitor project, primary screen (AID 1109); details: Huh7 HCV replicon luciferase reporter, 48 h; higher = more signal;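 further: huh7 hepatoma cells harbouring a luciferase neomycin HCV replicon reporter; luciferase luminescence as measure of HCV replicon replication; test concentration not given here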
[13] = molecular target: Left-right determination factor 2 (Homo sapiens) (UniProt O00292); test: small molecules binding LEFTY2 protein – biochemical, small-molecule microarray, 635 nm fluorescence scan, primary screen (AID 1110); details: higher = more signal
[14] = molecular target: Calmodulin-1 (Homo sapiens) (UniProt P0DP23); test: small molecules binding calmodulin-1 with EGTA – biochemical, small-molecule microarray, Cy5-labelled CALM1, profiling panel (AID 1111); details: Cy5-CALM1 binding fluorescence, higher = more signal;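 further: labelled calmodulin applied in Tris saline Tween buffer holding calcium plus EGTA and DTT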
[15] = molecular target: Calmodulin-1 (Homo sapiens) (UniProt P0DP23); test: small molecules binding Ca-loaded calmodulin-1 – biochemical, small-molecule microarray, Cy5-labelled CALM1, plus calcium, artefact control for SMM control-protein annotation, profiling panel (AID 1112); details: Cy5-CALM1 binding fluorescence, higher = more signal;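 further: score merges spot fluorescence with signal to noise from triplicate slides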
[16] = probe aWnt5a binding to arrayed compounds – biochemical, biotinylated probe, 635/667 nm fluorescence, primary screen (AID 1113); details: small-molecule microarray, higher = more signal;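 further: score merges 667 nm fluorescence intensity with signal-to-noise per printed feature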
[17] = probe aShh binding to arrayed compounds – biochemical, biotinylated probe, 635/667 nm fluorescence, primary screen (AID 1114); details: small-molecule microarray, higher = more signal;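 further: probe is biotin-labelled aShh protein from a stem cell growth factor screen; measures binding of labelled protein to compounds printed on the slide; score merges feature fluorescence at 667 nm with signal-to-noise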
[18] = probe aNog binding to arrayed compounds – biochemical, biotinylated probe, 635/667 nm fluorescence, primary screen (AID 1115); details: small-molecule microarray, higher = more signal;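 further: probe is biotinylated aNog protein used at 0.15 µg/mL for 1 h at 4 C; z-score combines 667 nm fluorescence of each spot with its signal to noise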
[19] = molecular target: Torsin-1A-interacting protein 1 (Homo sapiens) (UniProt Q5JTV8); test: compound microarray binding of lysate hLAP1 – cell lysate, small-molecule microarray, COS7 lysate, 635/667 nm fluorescence, primary screen (AID 1116); details: 635 nm fluorescence, higher = more signal
[20] = molecular target: Alpha-bungarotoxin (Bungarus multicinctus) (UniProt P60615); test: compounds binding labelled alpha-BTX control protein – biochemical, small-molecule microarray, Alexa647 label, 635/667 nm fluorescence, artefact control for SMM control protein annotation, profiling panel (AID 1117); details: alpha-BTX-A647 binding fluorescence, higher = more signal
Alpha-bungarotoxin (Bungarus multicinctus), sequence (P60615 whole entry, looked up): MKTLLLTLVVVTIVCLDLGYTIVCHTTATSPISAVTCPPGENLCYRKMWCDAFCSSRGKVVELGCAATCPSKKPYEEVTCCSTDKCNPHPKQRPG

Dickkopf-related protein 1 (Homo sapiens), sequence (O94907 whole entry, looked up): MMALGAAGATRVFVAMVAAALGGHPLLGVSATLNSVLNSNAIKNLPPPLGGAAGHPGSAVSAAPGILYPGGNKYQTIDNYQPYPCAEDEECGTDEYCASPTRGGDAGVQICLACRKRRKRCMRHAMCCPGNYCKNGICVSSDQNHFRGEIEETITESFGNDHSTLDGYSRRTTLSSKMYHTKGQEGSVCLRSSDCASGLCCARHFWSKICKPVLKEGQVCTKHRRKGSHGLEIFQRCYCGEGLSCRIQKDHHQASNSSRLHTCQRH
Follistatin-related protein 3 (Homo sapiens), sequence (O95633 whole entry, looked up): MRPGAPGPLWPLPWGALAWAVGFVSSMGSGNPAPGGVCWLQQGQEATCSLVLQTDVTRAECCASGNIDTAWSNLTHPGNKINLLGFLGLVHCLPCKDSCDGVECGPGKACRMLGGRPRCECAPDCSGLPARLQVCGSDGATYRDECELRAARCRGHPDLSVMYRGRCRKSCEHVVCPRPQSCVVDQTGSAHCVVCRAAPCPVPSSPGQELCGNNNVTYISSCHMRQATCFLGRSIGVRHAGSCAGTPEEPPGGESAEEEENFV
Torsin-1A-interacting protein 1 (Homo sapiens), sequence (Q5JTV8 whole entry, looked up): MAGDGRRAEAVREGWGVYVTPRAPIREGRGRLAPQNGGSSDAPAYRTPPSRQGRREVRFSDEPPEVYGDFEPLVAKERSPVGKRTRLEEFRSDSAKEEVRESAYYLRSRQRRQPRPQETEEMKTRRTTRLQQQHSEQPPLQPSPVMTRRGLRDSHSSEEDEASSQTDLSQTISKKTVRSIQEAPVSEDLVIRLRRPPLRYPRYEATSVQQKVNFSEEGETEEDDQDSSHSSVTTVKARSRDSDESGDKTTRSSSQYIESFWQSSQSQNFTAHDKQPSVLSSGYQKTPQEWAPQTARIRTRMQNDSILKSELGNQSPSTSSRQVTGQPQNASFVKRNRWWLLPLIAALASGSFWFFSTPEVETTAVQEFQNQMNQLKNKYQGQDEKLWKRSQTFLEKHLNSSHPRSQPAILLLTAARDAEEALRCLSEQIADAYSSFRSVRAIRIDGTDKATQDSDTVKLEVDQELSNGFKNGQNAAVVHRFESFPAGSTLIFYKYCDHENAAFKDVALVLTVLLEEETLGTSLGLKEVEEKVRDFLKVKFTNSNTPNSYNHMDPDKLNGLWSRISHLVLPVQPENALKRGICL
Left-right determination factor 2 (Homo sapiens), sequence (O00292 whole entry, looked up): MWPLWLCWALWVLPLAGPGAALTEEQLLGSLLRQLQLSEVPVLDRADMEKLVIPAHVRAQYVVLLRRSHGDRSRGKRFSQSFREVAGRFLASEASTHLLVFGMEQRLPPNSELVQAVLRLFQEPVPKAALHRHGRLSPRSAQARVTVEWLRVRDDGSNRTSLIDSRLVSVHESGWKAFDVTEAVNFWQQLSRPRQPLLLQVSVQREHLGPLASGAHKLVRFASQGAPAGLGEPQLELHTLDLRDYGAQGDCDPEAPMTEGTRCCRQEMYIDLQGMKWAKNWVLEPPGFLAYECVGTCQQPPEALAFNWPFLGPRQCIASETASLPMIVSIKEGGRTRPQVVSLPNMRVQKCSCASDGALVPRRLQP
Epidermal growth factor receptor (Homo sapiens), sequence (P00533 whole entry, looked up): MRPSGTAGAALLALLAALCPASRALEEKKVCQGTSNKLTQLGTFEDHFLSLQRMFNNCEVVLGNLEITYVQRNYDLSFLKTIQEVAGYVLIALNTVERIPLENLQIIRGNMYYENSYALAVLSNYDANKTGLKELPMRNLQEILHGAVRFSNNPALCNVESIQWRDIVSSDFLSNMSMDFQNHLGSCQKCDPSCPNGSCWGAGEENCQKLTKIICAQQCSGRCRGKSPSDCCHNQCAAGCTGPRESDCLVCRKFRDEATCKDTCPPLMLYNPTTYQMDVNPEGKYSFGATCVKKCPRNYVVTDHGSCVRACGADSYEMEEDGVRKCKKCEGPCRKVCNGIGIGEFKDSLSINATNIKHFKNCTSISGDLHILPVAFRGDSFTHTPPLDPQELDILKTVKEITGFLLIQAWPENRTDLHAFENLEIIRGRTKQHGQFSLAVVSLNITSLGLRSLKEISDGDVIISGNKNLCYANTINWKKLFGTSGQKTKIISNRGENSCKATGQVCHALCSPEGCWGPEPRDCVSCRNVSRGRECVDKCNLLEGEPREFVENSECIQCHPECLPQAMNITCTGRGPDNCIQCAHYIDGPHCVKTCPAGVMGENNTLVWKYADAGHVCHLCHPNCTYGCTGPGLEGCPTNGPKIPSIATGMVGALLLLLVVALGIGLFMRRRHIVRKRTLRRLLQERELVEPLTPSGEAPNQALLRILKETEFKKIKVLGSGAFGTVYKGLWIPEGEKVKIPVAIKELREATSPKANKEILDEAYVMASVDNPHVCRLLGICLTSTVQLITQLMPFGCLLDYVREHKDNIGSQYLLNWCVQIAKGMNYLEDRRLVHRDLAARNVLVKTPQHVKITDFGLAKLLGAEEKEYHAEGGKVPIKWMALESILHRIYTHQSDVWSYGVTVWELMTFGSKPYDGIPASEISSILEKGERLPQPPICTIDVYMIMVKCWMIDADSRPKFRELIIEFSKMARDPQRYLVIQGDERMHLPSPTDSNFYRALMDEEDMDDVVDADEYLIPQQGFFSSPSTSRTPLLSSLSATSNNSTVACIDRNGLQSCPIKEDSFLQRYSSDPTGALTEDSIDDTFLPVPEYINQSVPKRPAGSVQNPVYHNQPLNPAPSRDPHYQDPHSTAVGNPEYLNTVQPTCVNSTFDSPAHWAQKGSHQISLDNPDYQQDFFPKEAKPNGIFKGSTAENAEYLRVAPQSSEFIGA
Fibroblast growth factor 10 (Homo sapiens), sequence (O15520 whole entry, looked up): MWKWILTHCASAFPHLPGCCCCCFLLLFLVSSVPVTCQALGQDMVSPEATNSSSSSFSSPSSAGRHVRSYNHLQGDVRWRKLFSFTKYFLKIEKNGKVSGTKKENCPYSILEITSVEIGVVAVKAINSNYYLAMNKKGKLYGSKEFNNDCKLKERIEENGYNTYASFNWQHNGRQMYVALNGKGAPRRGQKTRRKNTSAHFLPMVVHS

SMILES | composite z-score [1] | composite z-score [2] | composite z-score [3] | z-score [4] | composite z-score [5] | composite z-score [6] | composite z-score [7] | composite z-score [8] | composite z-score [9] | composite z-score [10] | composite z-score [11] | z-score [12] | composite z-score [13] | composite z-score [14] | composite z-score [15] | composite z-score [16] | composite z-score [17] | composite z-score [18] | composite z-score [19] | composite z-score [20]
Cc1ccc(S(=O)(=O)OC[C@H]2CN3[C@H](c4ccc(Br)cc4)[C@@H](C)CC[C@H]3C(=O)O2)cc1 | 0.579 | -0.285 | -0.207 | -0.649 (inactive) | 0.725 | -0.204 | -0.0807 | -0.0668 | 0.459 | 0.355 | 0.226 | -1.02 | 0.119 | 0.946 | -0.265 | -0.0462 | 0.0141 | -0.12 | 0.0859 | 0.934
C#CCCCON=C1C[C@@H](O)[C@@H](O)[C@@H]2[C@@H]3C(=O)N(c4ccc(F)cc4F)C(=O)[C@@H]3CC[C@H]12 | 0.87 | -0.177 | -0.86 | -1.35 (inactive) | 0.947 | 0.678 | 0.403 | 0.432 | 0.978 | -0.185 | 0.299 | 0.0534 | 0.358 | -0.353 | -0.693 | -0.006 | -0.0533 | -0.21 | -0.0188 | 0.239
CON=Cc1ccc(C(=O)N2[C@H](c3ccc(C)cc3)[C@@H](C)CC[C@H]2C(=O)OC)cc1 | 0.365 | -0.254 | -0.541 | 0.224 (inactive) | 0.52 | 0.873 | 0.594 | 0.512 | 0.573 | 0.339 | 1.25 | -1.33 | -0.203 | -0.129 | -0.121 | -0.0044 | 0.0684 | -0.0503 | -0.0018 | 0.449
COC(=O)[C@H](C)NC(=O)CCC1CC(OC(=O)NCCc2ccc(F)cc2)CC2(CCCC(COC(=O)NCCC(C)C)O2)O1 (stereo not given in full) | 0.597 | -0.185 | -0.269 | -1.56 (inactive) | 0.866 | -0.102 | 0.0797 | 0.961 | 0.0468 | 0.299 | 0.466 | 0.839 | 0.482 | 0.0458 | -0.233 | -0.119 | 0.0483 | -0.254 | 0.189 | 1.07
CCOC(=O)[C@H](CC(C)C)NC(=O)CCC1CC(OC(=O)NCc2ccc3c(c2)OCO3)CC2(CCCC(COC(=O)NCC3CCCCC3)O2)O1 (stereo not given in full) | 0.74 | -0.209 | -0.62 | -0.266 (inactive) | 0.651 | 0.532 | 0.379 | 1.22 | 0.681 | -0.0703 | 1.39 | -1.49 | 0.894 | -0.0184 | -0.381 | -0.0087 | 0.131 | -0.367 | 0.711 | 0.415
COc1ccc(O[C@@H]2[C@H](O)CO[C@@H]2C=Cc2ccccc2)cc1 | 0.638 | -0.228 | -0.256 | -1.63 (inactive) | -0.0055 | -0.0208 | -0.169 | 0.367 | 0.148 | 0.448 | 0.16 | 0.238 | 0.138 | 0.0425 | -0.665 | -0.148 | -0.399 | -0.111 | 0.288 | 0.369
CCOC(=O)C1=NO[C@@]2(C=C(Br)C3(OCCCO3)[C@H]3O[C@H]32)C1 | 0.984 | -0.042 | 0.521 | 0.0671 (inactive) | 1.07 | 0.827 | 1.13 | 0.842 | 1.66 | 1.59 | 0.339 | -0.154 | 1.13 | -2.14 | -2.64 | -0.138 | 0.0952 | -0.452 | -0.143 | 2.04
CC(C)=NOC[C@@H](C)[C@H](OCc1ccccc1)C(C)C | -0.229 | -0.0423 | 0.631 | -0.159 (inactive) | -0.822 | -1.06 | -0.602 | -0.664 | -0.355 | 0.927 | -1.19 | -0.801 | -0.0001 | -0.211 | -0.285 | -0.0758 | -0.0709 | -0.402 | -0.368 | 0.213
COC(=O)CC=C[C@@H](C)[C@@H](C=NO[C@@H](C)c1cn([C@H](CO)Cc2ccccc2)nn1)OC | 0.361 | -0.435 | -0.572 | -0.772 (inactive) | 0.229 | 0.165 | 0.523 | 0.31 | 0.498 | -0.163 | 0.939 | 0.0629 | 0.499 | -1.04 | -1.48 | -0.0944 | -0.138 | 0.15 | -0.0644 | -0.027
CCOC(=O)[C@H](Cc1ccccc1)NC(=O)CCC1CC(OC(=O)NCCc2ccc(F)cc2)CC2(CCCC(COC(=O)NCCc3ccc(Cl)cc3)O2)O1 (stereo not given in full) | 0.54 | -0.0724 | -0.379 | -0.0219 (inactive) | 0.319 | 0.691 | 0.401 | 0.422 | 0.555 | 0.018 | 1.33 | -0.226 | 0.546 | 1.28 | 0.198 | -0.158 | -0.0977 | 0.232 | 0.949 | 0.49
COC(=O)NCC=Cc1nc(CCCO)co1 | 0.439 | -0.414 | -0.576 | 0.566 (inactive) | 0.534 | 0.926 | 0.581 | 0.887 | 0.617 | 0.163 | 0.722 | -0.0343 | 0.493 | -0.368 | -0.98 | -0.0462 | 0.0141 | -0.137 | 0.116 | -0.498
